# Screening data from PubChem BioAssay.
# In the library only some 7.3% were active in any assay of this set; here they are far more common.
# HCV inhibitor = HCV inhibition. AID 651820. hit rate 3.4% among 340,000. Huh7.5.1 HCVcc-Cre infection, luciferase reporter, 44 h. Potency, µM (top dose mostly 41.8 µM), inactives show at the top dose activity change, negative = inhibition, usual class: inhibitors; further: potency means the concentration at half of the fitted maximal effect
#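 After 44 h co-culture of compound, cells and HCVcc-Cre (~0.5 moi), substrate is added for 15 min at room temperature and luciferase measured over 15 sec. Cells were seeded at 1,000/well and pre-cultured 4 h.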
# AmpC detergent = AmpC beta-lactamase inhibition with detergent present. Potency, µM (titrated, usually from 114 µM), inactives show at the top dose activity change, negative = inhibition, hits mostly inhibitors. hit rate 0.041% among 370,000. AmpC hydrolysis of nitrocefin, absorbance 480 nm, 0.01% Triton. P00811;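 further: potency means the concentration at half of the fitted maximal effect; 0% = no-compound wells and -100% = no-enzyme wells; nearly all actives have a fitted effect of over 25% in size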
# Target sequence (P00811 whole entry, looked up): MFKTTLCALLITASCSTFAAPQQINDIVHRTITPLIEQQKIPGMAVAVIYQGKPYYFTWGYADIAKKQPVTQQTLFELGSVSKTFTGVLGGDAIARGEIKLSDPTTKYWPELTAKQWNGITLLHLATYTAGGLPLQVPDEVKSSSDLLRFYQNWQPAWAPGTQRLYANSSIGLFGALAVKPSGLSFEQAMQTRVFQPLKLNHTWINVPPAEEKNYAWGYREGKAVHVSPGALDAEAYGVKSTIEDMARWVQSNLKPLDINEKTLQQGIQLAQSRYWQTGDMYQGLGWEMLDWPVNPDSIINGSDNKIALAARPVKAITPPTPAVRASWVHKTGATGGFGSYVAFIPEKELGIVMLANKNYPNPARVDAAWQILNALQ
#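 AmpC (5.3 nM in the dispensed reagent) in 20 mM phosphate pH 7.0 with 0.01% (detergent screen) or 0.0001% Triton X-100 was preincubated with compounds for 15 min at room temperature. Nitrocefin was then added from an 800 uM solution, and hydrolysis was followed at 480 nm.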
# AmpC no deterg = inhibitors of E. coli AmpC beta-lactamase without detergent | hit rate 0.52% among 330,000 | AmpC nitrocefin hydrolysis, absorbance 480 nm, 0.0001% Triton | AID 485341 | Potency, µM (top dose mostly 57.1 µM), inactives show at the top dose activity change, negative = inhibition, hits mostly inhibitors | P00811;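 further: potency means the concentration at half of the fitted maximal effect; plate controls were no compound for no effect and no enzyme for full effect; nearly all actives have a fitted effect of over 20% in size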
#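 20 mM phosphate pH 7.0 + 0.01% (detergent screen) or 0.0001% Triton X-100; 5.3 nM AmpC reagent; cpd preinc 15 min RT; nitrocefin (800 uM stock) to start; A480 q20 s × 4 min; Activity was normalised to no-enzyme and no-compound control wells.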
# HCMV antiviral = human cytomegalovirus inhibition; HFF cells, HCMV-luciferase reporter, 72 h; stronger effect = lower value; activity change, negative = inhibition, % at 57.5 µM; hit rate 4.5% among 410,000; in the data active means activity change below about -60%; inconclusive means no clear call, values can overlap the other calls; inactive means above about -39%
#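 Cell-based, HFFs, 1000 cells/well, 16 h 37C; cpds in DMSO + HCMV-luc, MOI 1 PFU/cell; 72 h 37C; OneGlo luminescence after 5 min RT; norm. to buffer vs Salinomycin 10uM.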
# FMDV antiviral = foot and mouth disease virus antiviral activity. hit rate 1.2% among 410,000. FMDV antiviral cell-based qHTS. Potency, µM (titrated, usually from 57.9 µM), for inactives: top-dose activity change, negative = inhibition, usual class: inhibitors. AID 1159524; calls by dose curve; tested in HEK293T cells; further: read-out not given here; potency means the concentration at half of the fitted maximal effect; nearly all actives have a fitted effect of over 45% in size
# * marks the source's active call; other numbers are inactive results; ? = inconclusive; · = not tested or not shown; ! = not active in a repeat; [ ] = remark or other dose. Unless noted, the call rests on the fitted dose curve; in most records, active means well fitted curve in the direction sought with a large enough effect; inconclusive means small, poorly fitted or top-dose-only effect, or another doubt; inactive means no such curve, though single readings can be large; an effect the other way counts as inactive or inconclusive. Unless noted, on the % scale 0 is the no-effect control and ±100 the full control effect.
SMILES,HCV inhibitor,AmpC detergent,AmpC no deterg,HCMV antiviral,FMDV antiviral
CC(C)(C)OC(=O)N(Cc1ccccc1)Cc1cccc(OCc2cccc(NC(=O)c3ccccc3)c2)c1,7.9µM*,·,·,-28,?
Cc1cc2cc(CN(CC3CCCO3)C(=S)Nc3ccccc3)c(=O)[nH]c2cc1C (stereo not drawn),?,-9%,-12%,-82*,-24%
Cc1cccc2cc(C#N)c(SCC#N)nc12,4%,-1%,-24%,-67*,-24%
O=C(Nc1nc(-c2ccc(Oc3ccccc3)cc2)cs1)C1=COCCO1,?,-4%,-29%,-64*,?
O=C(NCCc1ccc(F)cc1)c1coc(=O)c(Br)c1,7%,-10%,-24%,-78*,35µM*
O=C(NCc1ccccc1Cl)C1CCN(S(=O)(=O)c2cccs2)CC1,?,2%,-26%,?,2%
COc1cc(NC(=O)CSc2nc(-c3cccs3)cc(C(F)(F)F)n2)cc(OC)c1OC,·,0%,·,13,?
Cc1cnc(SCC2CCCO2)nc1C1CCCN(Cc2cc3c(cc2Cl)OCO3)C1 (stereo not drawn),·,·,·,·,-14%
Cc1ccc(-c2c[n+](CC(=O)Nc3cc(=O)n(C)c(=O)n3C)c3n2CCC3)cc1,9%,-22%,-40%,-68*,0%
COc1ccc(C)cc1NC(=O)c1ccc2c(c1)nnn2C1CCCC1,·,2%,·,?,-21%
CCOC(=O)c1ccc(NC(=O)c2ccc(NS(C)(=O)=O)cc2)cc1,11µM*,?,-42%,?,·
CC(=O)OC1CC(OC2C(O)CC(OC3C(O)CC(OC4CCC5(C)C(CCC6C5CCC5(C)C(C7=CC(=O)OC7)CCC65O)C4)OC3C)OC2C)OC(C)C1OC1OC(CO)C(O)C(O)C1O (stereo not drawn),0.79µM*,·,·,-98*,0%
CC(=O)NC(=S)Nc1ccc(NC(=S)NC(=O)/C=C/c2ccco2)cc1,-15%,0%,-51%,-79*,28%
CCCCn1c2c(c(=N)c3ccccc31)CCC2,-17%,-1%,-26%,-36,-29%
CCCc1nc(NCc2ccncc2)c2nnn(Cc3ccccc3F)c2n1,?,-13%,-22%,-24,?
Fc1ccc(CNC(=S)Nc2ccc(Cl)cc2)cc1,-6%,-1%,-30%,?,-1%
CC(Nc1nc(N2CCNCC2)nc2ccccc12)c1ccccc1 (stereo not drawn),10µM*,-2%,-18%,-36,?
COc1ccccc1N(CC(=O)NCc1ccco1)S(=O)(=O)c1ccc(C)cc1,6%,?,-39%,-2,-6%
Oc1c(N=NC(=S)Nc2ccccc2F)c2ccccc2n1Cc1ccccc1,?,-2%,-42%,-20,-19%
COc1cc(C2Oc3ccccc3C=C2[N+](=O)[O-])cc(OC)c1OC (stereo not drawn),?,-8%,13%,-104*,13µM*
CC(C)N(C(=O)[C@H]1C[C@H](CC(=O)NCc2cccc(C(F)(F)F)c2)C(=O)N2CCc3c([nH]c4ccc(Cl)cc34)[C@]12C)C(C)C,-12%,·,-16%,?,?
COC(=O)C1(O)CC(c2ccccc2)C(C(=O)c2ccc(Cl)cc2)N1c1ccccc1 (stereo not drawn),·,·,·,-77*,·
O=C(NCc1ccc(Cl)cc1)N1CCN(Cc2ccccc2)CC1,?,-3%,59%,-93*,-9%
NCCCn1c(C(=O)c2ccc(Cl)cc2)c2ccc([N+](=O)[O-])cc2[n+]1[O-],10µM*,-10%,-2%,-4,-9%
COc1ccc(Cn2c(SCC(N)=O)nc3c(sc4ccccc43)c2=O)cc1,·,-1%,·,?,-1%
SMILES,HCV inhibitor,AmpC detergent,AmpC no deterg,HCMV antiviral,FMDV antiviral
COc1c(C)cc(C(=O)C2CCCN(Cc3cnc(N4CCOCC4)s3)C2)cc1C (stereo not drawn),11µM*,0%,171%,-25,-19%
CN1C(=O)[C@H]2[C@@H](c3ccc(C(F)(F)F)cc3)N[C@]3(CCCN(Cc4ccc(C(F)(F)F)cc4)C3=O)[C@H]2C1=O,·,·,·,-8,?
COc1ccc(CC2NCC(O)C2OC(C)=O)cc1 (stereo not drawn),0.56µM*,·,·,-109*,?
Cc1cc(C)nc(NS(=O)(=O)c2ccc(Br)cc2)n1,-2%,?,-13%,12,125%
COc1cccc(/C=C/C(=O)c2ccc3c(c2)OCCO3)c1OC,-11%,?,-24%,-96*,-1%
Cc1ccc(-c2cc([C@H]3[C@@H]4C=CCC[C@@]4(C)C(=O)N3Cc3ccccc3)ccc2F)cc1,-66%,3%,12%,-16,-5%
C=Cn1cc[n+](CC(=O)c2ccc(C)cc2)c1,5%,-12%,-5%,-68*,-7%
COn1c(-c2ccccc2)nc2c1CCc1c-2no[n+]1[O-],3%,1%,-8%,-80*,0%
Nc1cc(Cl)nc(N/N=C/c2c(O)ccc3ccccc23)n1,?,-12%,-35%,-71*,-9%
COc1cccc(/C=C(/C(=O)OCC(=O)NC2CCCCCCC2)c2ccccc2)c1,11µM*,-8%,-12%,?,?
Cc1ccc(C(=O)NCc2ccc3c(c2)OCO3)c(Cl)c1,·,·,·,18,51%
Cc1ccc(NC(=O)CSC(C)c2nc3ccccc3c(=O)[nH]2)cc1 (stereo not drawn),-27%,-7%,9%,-14,-9%
CO[C@H]1[C@H](NC(=O)c2ccco2)c2ccccc2C12CCN(Cc1cnc(N(C)C)s1)CC2,·,·,·,·,-16%
CCn1c(SCC(=O)N2CCc3ccccc32)nnc1-c1c[nH]c2ccccc12,-8%,1%,-14%,?,32µM*
Cc1ccc(CNC(=O)c2cccc3c2C(=O)c2ccc(N4CCOCC4)cc2S3(=O)=O)cc1,10%,3%,0%,-14,0%
COc1ccc(/C=N/NC(=O)c2cccnc2)cc1,8%,-6%,-8%,-22,39%
Cc1noc(C)c1CSCC(=O)N(C)CC(=O)Nc1cccc(F)c1,-19%,-4%,-1%,-11,0%
Cn1c(=O)n(CC(=O)NCC2CCCO2)c(=O)c2c3c(sc21)CCCC3 (stereo not drawn),8%,0%,-5%,-6,0%
Fc1ccccc1-c1noc2nc(Oc3cccc(N4CCOCC4)c3)ccc12,·,·,·,-29,·
Cc1nn(CC(=O)NNC(=O)c2cccc(Br)c2)c(C)c1[N+](=O)[O-],0%,3%,-15%,18,-5%
CCc1ccc2nc(NC(=O)CN3C(=O)NC4(CCCC4)C3=O)sc2c1,?,·,-30%,10,14%
C/C(=N\O)c1oc2ccc3c(C)cc(=O)oc3c2c1C,-6%,-7%,-21%,-63*,-7%
O=C(/C=C\Nc1ccc2c(c1)OCO2)c1ccccn1,14%,0%,-25%,-81*,2µM*
